Assay results published in the supplement of paper PMC11732987, “Enantioselective OTUD7B fragment discovery through chemoproteomics screening and high-throughput optimisation” (Communications Chemistry, 2025).

How the values were obtained:
Test in all cases: log2 ratio of Biotin-Ahx-Ub-VS probe labelling (fragment/DMSO); higher = less target engagement (more negative = stronger competition), active = hit call of the paper (q ≤ 0.05, log2 ratio ≤ -1)
Settings in all cases: compound concentration: 200 uM; treatment time: 3 h
USP9X = USP9X (UniProt Q93008)
Outline: (§1)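 Using Biotin-Ahx-Ub-VS at 0.5 µM final for 1 h, DUBs were labelled in HEK293T lysate (495 µg per sample) that had first been treated in triplicate with fragment at 200 µM or vehicle for 3 h. NeutrAvidin enrichment, LysC and trypsin digestion and diaPASEF LC-MS/MS followed. Spectronaut label-free quantities were global-median-normalised. Values are average log2 fragment/vehicle ratios by unpaired t-test, using proteins with ≥2 unique peptides.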

UniProt O00487 = target: UniProt O00487
Outline: as §1

UniProt O00507 = target: UniProt O00507
Outline: as §1

UniProt P51784 = target: UniProt P51784
Outline: as §1

UniProt Q5T2D3 = target: T1, UniProt Q5T2D3
T1 sequence (whole entry): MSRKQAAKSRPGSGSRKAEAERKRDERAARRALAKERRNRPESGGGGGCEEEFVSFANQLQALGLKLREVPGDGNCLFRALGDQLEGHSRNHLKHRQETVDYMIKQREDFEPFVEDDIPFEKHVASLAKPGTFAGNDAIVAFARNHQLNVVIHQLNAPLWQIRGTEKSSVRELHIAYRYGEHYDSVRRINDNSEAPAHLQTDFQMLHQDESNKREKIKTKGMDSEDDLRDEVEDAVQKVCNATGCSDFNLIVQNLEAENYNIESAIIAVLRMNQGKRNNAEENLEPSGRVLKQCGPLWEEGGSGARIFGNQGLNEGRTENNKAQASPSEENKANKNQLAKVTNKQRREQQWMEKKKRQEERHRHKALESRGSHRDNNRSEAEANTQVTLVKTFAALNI
Outline: as §1

UniProt Q8TE49 = target: T2, UniProt Q8TE49
T2 sequence (whole entry): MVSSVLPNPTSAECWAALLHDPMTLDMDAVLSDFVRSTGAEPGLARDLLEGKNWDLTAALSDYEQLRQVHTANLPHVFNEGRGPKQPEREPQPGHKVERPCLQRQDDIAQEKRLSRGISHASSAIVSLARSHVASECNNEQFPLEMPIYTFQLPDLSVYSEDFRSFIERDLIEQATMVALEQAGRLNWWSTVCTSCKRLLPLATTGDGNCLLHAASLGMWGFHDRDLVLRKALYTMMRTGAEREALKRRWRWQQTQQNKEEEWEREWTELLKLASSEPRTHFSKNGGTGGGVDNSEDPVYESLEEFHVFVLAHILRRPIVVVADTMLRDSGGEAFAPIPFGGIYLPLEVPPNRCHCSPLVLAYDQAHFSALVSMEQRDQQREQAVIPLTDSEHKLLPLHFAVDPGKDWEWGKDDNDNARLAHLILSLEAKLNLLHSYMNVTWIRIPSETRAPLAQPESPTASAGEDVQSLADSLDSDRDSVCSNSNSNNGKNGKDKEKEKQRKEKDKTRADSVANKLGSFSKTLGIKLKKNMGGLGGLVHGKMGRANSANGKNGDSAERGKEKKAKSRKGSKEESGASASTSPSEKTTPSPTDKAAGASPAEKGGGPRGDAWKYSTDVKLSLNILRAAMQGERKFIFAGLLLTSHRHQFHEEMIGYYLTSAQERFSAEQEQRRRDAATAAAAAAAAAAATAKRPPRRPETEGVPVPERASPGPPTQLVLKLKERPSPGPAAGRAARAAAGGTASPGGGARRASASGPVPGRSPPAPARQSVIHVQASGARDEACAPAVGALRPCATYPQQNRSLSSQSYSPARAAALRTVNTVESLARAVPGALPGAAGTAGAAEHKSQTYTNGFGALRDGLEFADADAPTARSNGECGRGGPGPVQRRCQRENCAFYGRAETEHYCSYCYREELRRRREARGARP
Outline: as §1

UniProt Q9P2H5 = target: T3, UniProt Q9P2H5
T3 sequence (whole entry): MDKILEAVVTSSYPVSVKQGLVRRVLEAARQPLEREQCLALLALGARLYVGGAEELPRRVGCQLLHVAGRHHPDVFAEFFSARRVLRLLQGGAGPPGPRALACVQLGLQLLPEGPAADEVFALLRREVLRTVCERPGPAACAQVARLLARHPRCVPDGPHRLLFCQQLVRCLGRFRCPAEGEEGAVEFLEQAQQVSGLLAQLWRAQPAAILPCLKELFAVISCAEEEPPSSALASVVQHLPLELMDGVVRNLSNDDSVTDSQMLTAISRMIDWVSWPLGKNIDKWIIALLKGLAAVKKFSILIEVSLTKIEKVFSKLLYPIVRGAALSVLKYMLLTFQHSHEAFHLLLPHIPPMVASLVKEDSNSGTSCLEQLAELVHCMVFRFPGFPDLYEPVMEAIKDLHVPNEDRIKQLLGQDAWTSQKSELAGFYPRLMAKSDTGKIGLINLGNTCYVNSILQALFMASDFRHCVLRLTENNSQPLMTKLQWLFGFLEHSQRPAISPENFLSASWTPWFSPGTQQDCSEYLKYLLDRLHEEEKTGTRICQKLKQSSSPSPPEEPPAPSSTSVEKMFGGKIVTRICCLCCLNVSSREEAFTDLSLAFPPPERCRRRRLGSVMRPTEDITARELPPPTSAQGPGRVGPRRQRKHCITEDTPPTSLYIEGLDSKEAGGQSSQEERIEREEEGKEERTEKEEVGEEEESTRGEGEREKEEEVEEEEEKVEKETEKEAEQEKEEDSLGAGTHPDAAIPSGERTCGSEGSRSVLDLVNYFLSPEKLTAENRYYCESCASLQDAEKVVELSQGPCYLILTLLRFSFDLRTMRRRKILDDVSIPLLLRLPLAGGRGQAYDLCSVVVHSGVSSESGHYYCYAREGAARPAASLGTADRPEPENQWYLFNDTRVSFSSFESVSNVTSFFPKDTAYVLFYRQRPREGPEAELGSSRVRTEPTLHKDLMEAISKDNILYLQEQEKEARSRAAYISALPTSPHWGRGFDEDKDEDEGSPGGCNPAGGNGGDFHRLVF
Outline: as §1

UniProt Q9UGI0 = target: T4, UniProt Q9UGI0
T4 sequence (whole entry): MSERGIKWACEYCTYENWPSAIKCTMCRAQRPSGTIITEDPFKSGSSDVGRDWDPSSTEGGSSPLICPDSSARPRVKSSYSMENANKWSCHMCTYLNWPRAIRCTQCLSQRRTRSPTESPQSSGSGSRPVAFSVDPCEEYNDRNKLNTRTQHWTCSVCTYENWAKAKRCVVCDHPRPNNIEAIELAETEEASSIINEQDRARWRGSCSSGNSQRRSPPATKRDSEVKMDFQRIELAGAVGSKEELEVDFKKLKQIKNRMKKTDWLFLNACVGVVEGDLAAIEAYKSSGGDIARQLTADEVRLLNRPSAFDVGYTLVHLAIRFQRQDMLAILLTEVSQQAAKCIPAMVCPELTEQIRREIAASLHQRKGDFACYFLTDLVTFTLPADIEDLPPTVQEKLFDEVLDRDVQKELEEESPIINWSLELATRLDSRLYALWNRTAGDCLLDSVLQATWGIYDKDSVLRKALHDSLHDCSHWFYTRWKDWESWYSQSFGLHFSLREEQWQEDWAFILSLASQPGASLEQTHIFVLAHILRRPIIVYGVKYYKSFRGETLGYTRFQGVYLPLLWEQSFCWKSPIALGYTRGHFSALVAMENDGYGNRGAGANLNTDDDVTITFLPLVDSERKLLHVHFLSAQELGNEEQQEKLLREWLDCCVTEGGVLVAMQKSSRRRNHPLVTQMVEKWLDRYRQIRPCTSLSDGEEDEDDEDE
Outline: as §1

YOD1 = target: T5, YOD1 (UniProt Q5VVQ6)
T5 sequence (whole entry): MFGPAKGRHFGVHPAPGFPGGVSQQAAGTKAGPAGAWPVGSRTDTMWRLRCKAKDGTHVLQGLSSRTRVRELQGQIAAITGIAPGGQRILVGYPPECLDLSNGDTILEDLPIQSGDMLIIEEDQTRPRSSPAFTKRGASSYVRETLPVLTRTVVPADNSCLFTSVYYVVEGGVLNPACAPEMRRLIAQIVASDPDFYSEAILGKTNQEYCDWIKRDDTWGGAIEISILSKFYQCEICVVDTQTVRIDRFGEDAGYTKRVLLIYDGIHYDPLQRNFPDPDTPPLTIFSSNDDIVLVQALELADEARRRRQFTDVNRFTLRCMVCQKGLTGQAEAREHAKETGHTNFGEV
Outline: as §1

Measured: log2 ratio of Biotin-Ahx-Ub-VS probe labelling

Sequence of UniProt P51784 (P51784 whole entry): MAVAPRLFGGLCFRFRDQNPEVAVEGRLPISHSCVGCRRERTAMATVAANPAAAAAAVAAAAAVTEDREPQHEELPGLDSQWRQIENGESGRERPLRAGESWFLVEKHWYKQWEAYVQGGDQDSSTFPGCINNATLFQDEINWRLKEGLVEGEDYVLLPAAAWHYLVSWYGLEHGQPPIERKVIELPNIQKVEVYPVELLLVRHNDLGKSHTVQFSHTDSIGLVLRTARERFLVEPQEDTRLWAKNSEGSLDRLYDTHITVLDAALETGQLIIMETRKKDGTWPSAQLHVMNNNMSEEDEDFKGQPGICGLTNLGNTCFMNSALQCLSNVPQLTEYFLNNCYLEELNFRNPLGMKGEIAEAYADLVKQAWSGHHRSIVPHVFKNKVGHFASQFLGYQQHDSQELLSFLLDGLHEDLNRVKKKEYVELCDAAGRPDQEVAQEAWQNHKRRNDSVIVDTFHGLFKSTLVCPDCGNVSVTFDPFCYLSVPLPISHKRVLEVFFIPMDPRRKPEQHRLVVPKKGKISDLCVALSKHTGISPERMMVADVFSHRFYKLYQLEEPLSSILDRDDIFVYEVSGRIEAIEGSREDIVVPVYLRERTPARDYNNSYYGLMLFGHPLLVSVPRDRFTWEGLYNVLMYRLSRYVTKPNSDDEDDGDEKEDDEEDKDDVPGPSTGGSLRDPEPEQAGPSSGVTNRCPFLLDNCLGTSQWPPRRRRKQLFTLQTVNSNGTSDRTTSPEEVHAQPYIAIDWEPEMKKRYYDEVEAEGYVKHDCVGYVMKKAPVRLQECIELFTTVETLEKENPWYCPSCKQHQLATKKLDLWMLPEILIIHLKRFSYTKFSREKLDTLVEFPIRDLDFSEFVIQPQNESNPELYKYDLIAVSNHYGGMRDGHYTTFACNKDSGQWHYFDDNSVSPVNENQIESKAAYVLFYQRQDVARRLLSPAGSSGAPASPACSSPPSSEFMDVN
Sequence of USP9X (Q93008 whole entry, the tested form may be a part): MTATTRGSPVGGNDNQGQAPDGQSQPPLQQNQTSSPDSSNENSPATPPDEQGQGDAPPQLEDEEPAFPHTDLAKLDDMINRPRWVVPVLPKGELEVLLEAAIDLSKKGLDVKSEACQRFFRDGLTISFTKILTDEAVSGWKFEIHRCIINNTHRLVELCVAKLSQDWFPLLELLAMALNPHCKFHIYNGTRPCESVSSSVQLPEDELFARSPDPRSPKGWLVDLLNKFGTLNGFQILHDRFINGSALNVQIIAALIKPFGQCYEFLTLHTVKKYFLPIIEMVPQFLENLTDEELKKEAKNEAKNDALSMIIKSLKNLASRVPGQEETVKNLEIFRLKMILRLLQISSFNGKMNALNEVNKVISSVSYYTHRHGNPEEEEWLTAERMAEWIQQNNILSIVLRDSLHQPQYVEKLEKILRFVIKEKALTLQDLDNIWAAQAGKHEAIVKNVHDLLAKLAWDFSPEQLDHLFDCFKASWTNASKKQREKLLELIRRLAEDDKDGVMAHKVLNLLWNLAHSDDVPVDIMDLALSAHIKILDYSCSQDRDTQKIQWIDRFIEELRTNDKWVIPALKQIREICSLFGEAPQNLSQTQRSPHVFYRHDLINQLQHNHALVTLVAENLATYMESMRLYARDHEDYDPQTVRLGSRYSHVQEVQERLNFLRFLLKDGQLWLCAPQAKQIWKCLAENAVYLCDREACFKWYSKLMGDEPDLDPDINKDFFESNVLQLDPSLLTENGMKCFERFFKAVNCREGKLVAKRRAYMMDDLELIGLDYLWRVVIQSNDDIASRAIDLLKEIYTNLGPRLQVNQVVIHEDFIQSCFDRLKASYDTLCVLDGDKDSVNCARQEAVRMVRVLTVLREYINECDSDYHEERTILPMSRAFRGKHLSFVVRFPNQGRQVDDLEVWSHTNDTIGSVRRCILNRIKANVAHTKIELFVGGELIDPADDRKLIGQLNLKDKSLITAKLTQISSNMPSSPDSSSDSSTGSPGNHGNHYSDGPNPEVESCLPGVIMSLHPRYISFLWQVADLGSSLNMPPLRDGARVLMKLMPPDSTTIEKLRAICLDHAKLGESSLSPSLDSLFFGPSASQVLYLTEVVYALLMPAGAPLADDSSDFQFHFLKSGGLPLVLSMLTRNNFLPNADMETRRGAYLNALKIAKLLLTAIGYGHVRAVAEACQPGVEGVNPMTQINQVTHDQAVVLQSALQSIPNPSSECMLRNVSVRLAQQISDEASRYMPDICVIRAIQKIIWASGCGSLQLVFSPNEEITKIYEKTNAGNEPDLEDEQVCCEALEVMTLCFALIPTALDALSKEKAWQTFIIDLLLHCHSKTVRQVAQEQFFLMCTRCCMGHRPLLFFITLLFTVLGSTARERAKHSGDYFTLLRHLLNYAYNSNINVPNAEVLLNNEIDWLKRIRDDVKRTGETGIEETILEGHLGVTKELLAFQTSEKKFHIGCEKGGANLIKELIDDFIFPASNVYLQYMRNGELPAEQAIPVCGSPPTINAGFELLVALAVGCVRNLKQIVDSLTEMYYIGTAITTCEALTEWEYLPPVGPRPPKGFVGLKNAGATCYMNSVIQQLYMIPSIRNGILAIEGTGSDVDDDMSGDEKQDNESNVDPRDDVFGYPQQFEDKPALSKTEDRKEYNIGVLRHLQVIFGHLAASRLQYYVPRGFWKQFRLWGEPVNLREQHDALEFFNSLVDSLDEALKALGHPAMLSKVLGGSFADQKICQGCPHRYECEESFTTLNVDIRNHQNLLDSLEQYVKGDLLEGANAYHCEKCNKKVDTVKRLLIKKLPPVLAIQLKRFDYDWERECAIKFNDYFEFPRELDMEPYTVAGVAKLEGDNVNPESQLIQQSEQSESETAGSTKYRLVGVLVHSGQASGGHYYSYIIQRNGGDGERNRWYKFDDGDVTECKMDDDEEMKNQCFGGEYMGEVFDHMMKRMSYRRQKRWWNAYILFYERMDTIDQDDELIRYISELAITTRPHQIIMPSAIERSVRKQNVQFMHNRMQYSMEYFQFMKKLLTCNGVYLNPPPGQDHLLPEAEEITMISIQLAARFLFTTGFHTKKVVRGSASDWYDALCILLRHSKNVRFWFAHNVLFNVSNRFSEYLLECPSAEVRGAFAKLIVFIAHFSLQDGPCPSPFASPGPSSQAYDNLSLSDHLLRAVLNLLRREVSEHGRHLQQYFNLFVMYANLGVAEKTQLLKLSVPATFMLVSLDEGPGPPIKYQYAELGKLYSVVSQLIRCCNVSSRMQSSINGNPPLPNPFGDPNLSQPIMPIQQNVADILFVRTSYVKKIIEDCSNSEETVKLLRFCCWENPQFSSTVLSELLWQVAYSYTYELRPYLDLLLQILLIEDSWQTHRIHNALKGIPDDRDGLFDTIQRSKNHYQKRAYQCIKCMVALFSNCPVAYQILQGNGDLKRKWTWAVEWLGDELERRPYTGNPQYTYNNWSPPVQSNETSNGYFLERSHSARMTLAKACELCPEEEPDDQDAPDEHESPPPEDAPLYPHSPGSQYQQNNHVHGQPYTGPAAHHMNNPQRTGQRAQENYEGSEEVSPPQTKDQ
Sequence of UniProt O00487 (O00487 whole entry): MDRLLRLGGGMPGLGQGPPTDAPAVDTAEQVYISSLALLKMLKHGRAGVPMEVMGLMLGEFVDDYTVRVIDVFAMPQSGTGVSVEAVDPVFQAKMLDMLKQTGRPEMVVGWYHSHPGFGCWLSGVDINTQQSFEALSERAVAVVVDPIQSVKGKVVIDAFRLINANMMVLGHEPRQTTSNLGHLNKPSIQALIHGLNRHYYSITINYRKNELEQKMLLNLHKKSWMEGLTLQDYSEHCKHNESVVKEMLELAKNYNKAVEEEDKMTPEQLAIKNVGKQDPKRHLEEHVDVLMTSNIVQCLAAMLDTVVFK

Cc1cccc(C(CNC(=O)CCl)N2CCOCC2)c1.Cl (centres undefined)
inactive: USP9X -0.0494 | UniProt O00487 0.181 | UniProt O00507 0.29 | UniProt P51784 -0.0777 | UniProt Q5T2D3 -0.329 | UniProt Q8TE49 -0.249 | UniProt Q9P2H5 -0.237 | UniProt Q9UGI0 0.0449 | YOD1 -0.28
